Data on 83 compounds can be found in PubChem BioAssay AID1532 (PCMD, 2009).

In all, about 110,000 compounds went through this assay and about 420 (0.38%) were called active. No stated cut-off is given here; in the data, active means inhibition above about 30% (passing the limit was not always enough); inconclusive means no clear call, values can overlap the other calls. Shown is part of a subset that was picked to be rich in actives.

The test system of the experiment is RmlC (dTDP-4-dehydrorhamnose 3,5-epimerase) and RmlD (dTDP-4-dehydrorhamnose reductase), coupled enzyme assay. Put plainly: RmlC and RmlD coupled enzyme inhibitors, primary screen, biochemical, 384-well, compound mixtures, retest (AID 1532). The conditions noted are these: 384-well mixture HTS, at 5.5 µM, stronger effect = higher value.
The mark [1] stands for this setting: measured here: mean retest inhibition.

Turning to `CCOC(=O)N1CCN(C(=O)c2cc3c(ccc4ccccc43)oc2=O)CC1`, the inhibition is 2.38% (inactive). Still for that read-out and setting: to `CCO[C@@H]1OC(C(=O)NC2CC2)=C[C@H](C)[C@H]1CCCO` belongs -10.3% (inactive).

Regarding `COc1ccc(OC)c2[nH]c(=O)c(CCNC(=O)C(C)(C)C)cc12`, the inhibition was 8.84% (inactive).

As to `CC(C)(C)OC(=O)NCCCC1=CC2=CC(=O)C(C)(OC(=O)c3ccco3)C(=O)C2=CO1` (stereo not given), the inhibition is -13.3% (inactive). Still for that read-out and setting: to `COC(=O)COc1ccc2oc(=O)cc(C)c2c1` belongs 10.6% (inactive); to `COc1ccc(-c2nnc(SCC(=O)c3ccc4c(c3)OCCO4)o2)cc1`, -6.96% (inactive). On the same count and under the same terms, in the case of `NC(N)=NCCCc1cn(CC(=O)N2CCNCC2)nn1` it was -8.74% (inactive); in that of `C[C@@H]1NC(=O)c2cc([N+](=O)[O-])cc(F)c2NCCC[C@@H](C(N)=O)NC(=O)[C@H](CC(N)=O)NC1=O`, 5.67% (inactive). For the compound `Cc1cn(C)c(=O)n(C)c1=O`, the inhibition was -2.57% (inactive). Still for that read-out and setting: in the case of `CCCC[C@@H]1CN=C(N)N1CCCC` it was -28.4% (inactive).

Regarding `CCCc1cc(=O)oc2c(C)c(O)c(CN3CCCCC3)cc12`, the inhibition was 125% (inactive). Also, the inhibition under setting [1] was found to be 66.6%. On to `CC(C)(C)n1nc(Cc2cccc3ccccc23)c(C#N)c1N`, for which the inhibition is -12.7% (inactive). For the compound `CC(=O)Nc1ccc(-c2cn3cccnc3n2)cc1`, the inhibition is 102% (active). For the same compound, under setting [1], the inhibition worked out at 156%. Turning to `CC1=C(N2CCN(c3ncccn3)CC2)CCC1=O`, the inhibition was 12.7% (inactive). For `CCOC(=O)/C=C/c1ccc(C(F)(F)F)cc1S(=O)(=O)NC(C)(C)C`, the inhibition was 32.4% (inactive). In addition, under setting [1], the inhibition was -3.06%.

Regarding `COC(=O)COc1cccc2c(=O)n(CC(=O)NCCc3ccc(OC)c(OC)c3)ccc12`, the inhibition is 9.94% (inactive). On the same count and under the same terms, in the case of `COc1cccc(-c2nnc(N(C)C(=O)c3ccno3)s2)c1` it was 11.7% (inactive); in that of `O=C(NCC1CC1)c1onc(CSc2ccccc2)c1C(=O)NCC1CC1`, -3.31% (inactive). For the compound `COC(=O)CCCC1=CC2=CC(=O)C(C)(OC(=O)c3cccs3)C(=O)C2=CN1CC1CC1` (stereo not given), the inhibition was 1.92% (inactive).

For the compound `CC1(C)CC[C@]2(C(=O)O)CC[C@]3(C)C(=CCC4[C@@]5(C)CC[C@H](O)C(C)(C)C5[C@H](O)C[C@]43C)[C@@H]2C1` (stereo not given in full), the inhibition was -10.3% (inactive). The same measure, in the same setting: in the case of `C=C1CCN([C@H](C(=O)NCc2cc(OC)c(OC)c(OC)c2)C(C)C)S(=O)(=O)c2ccccc21` it was 5.25% (inactive); in that of `C#CCOCCOCCOCCNc1nc(N2CCN(C(=O)[C@H](C(C)C)n3cc(CCO)nn3)CC2)nc(N2CCN(C(=O)[C@H](C(C)C)n3cc(CCO)nn3)CC2)n1`, -12.1% (inactive); in that of `Cc1nc(-c2ccccc2)sc1C1(C)CC(c2cccnc2)=NO1` (stereo not given), 1.85% (inactive). On the same count and under the same terms, in the case of `COc1ccc(C(CC(=O)N2CCN(c3ccccc3)CC2)c2c(O)cc(OC)cc2OC)cc1` (stereo not given) it was 0.73% (inactive). Still for that read-out and setting: in the case of `Cc1ccc(NC(=O)N2CCSc3ccccc32)cc1` it was -8.05% (inactive); in that of `COc1ccc(-c2csc(N3CCN(Cc4ccc5c(c4)OCO5)CC3)n2)cc1`, 25.8% (inactive).

In the case of `CNC(=O)c1cc2c(ccc3ccccc32)oc1=N`, the inhibition is 52.7% (active). For the same compound, the inhibition under setting [1] was found to be 155%. As for `COc1ccc2c(c1)CCNC2Cc1ccc(OC)c(O)c1` (stereo not given), the inhibition is -40.5% (inactive). With `C=CCOC(=O)C1=C[C@H](c2ccc(Br)cc2)C[C@H](OCCCCO)O1`, the inhibition under setting [1] came to 3.33%. `CC(=O)Nc1sc2c(c1C(c1cccc(F)c1)N1CCN(CCO)CC1)CCCC2` (stereo not given): the inhibition was -13.5% (inactive). The same measure, in the same setting: to `C#CCOCCOCCOCCNc1nc(N2CCN(C(=O)C([C@@H](C)CC)n3cc(C(N)COC(=O)C(F)(F)F)nn3)CC2)nc(N2CCN(C(=O)[C@H](Cc3ccc(O)cc3)n3cc(C(N)[C@H](C)CC)nn3)CC2)n1` (stereo not given in full) belongs -15.9% (inactive); to `O=C1N[C@H](Cc2ccccc2)C(=O)N[C@H]1Cc1cn(S(=O)(=O)c2ccccc2)c2ccccc12`, -14.5% (inactive). For the compound `C/C=C\C=C\C(=O)N1CC2(CC(c3cccc(NC(=O)/C(C)=C\C)c3)=NO2)C[C@H]1C(N)=O` (stereo not given in full), the inhibition was -0.91% (inactive).

For `C=C1CCN([C@@H](Cc2ccccc2)C(=O)N2CCOCC2)S(=O)(=O)c2ccccc21`, the inhibition was -7.13% (inactive).

Regarding `CCC1(CC)C(=O)C2=C3C1[C@H](C(=O)OC)C=C(C(=O)OC)C[C@H]3[C@H]1C(=O)N(Cc3ccccc3)C(=O)[C@H]1[C@H]2C` (stereo not given in full), the inhibition was -0.95% (inactive).

Turning to `C#CCO[C@@H]1C[C@H](n2cnc3c(=O)[nH]c(NC(=O)C(C)C)nc32)O[C@@H]1CO`, the inhibition was 17.4% (inactive).

On to `CCC(=O)Nc1cccc(C2=NOC3(C2)C[C@@H](C(N)=O)N(C(=O)c2cc([N+](=O)[O-])cc([N+](=O)[O-])c2C)C3)c1` (stereo not given in full), for which the inhibition is 4.35% (inactive). Still for that read-out and setting: to `CC(C)CC(CO)N1CCN(C(=O)c2ccc(Cl)cc2Cl)CCC1=O` (stereo not given) belongs -11.9% (inactive); to `CC(C)=CCC/C(C)=C/C(=O)O`, 2.81% (inactive); to `CCn1c(=N)c(S(=O)(=O)c2ccc(F)cc2)cc2c(=O)n3ccccc3nc21`, -13.4% (inactive). Take `CN1CCCc2cc(C#N)c(=O)[nH]c21`: the inhibition was 48.2% (active). Further, the inhibition under setting [1] came to 113%.

Turning to `CC(=O)Nc1cccc(-c2cnc3ccccc3n2)c1`, the inhibition was 13.8% (inactive). As for `COc1ccc(C2/C=C\CN(CC(C)C)CC(=O)N2Cc2ccc(F)cc2)cc1` (stereo not given), the inhibition was -6.08% (inactive). Take `COc1ccc(C[C@H]2CN3C(=NC[C@H]3C)N2CCNC(=O)CCC2CCCCC2)cc1`: the inhibition is 6.01% (inactive). Take `COc1ccc(C2/C=C\CN(S(=O)(=O)c3cccs3)CC(=O)N2Cc2ccc(F)cc2)cc1` (stereo not given): the inhibition was -18.6% (inactive). The same measure, in the same setting: to `NC(=O)c1sc2nc3c(c(-c4ccccc4)c2c1N)CCC3` belongs -14.4% (inactive); to `C#CCNC(=O)[C@H](Cc1ccc(C(=O)c2ccccc2)cc1)NC(=O)OC(C)(C)C`, -13.5% (inactive); to `Cc1cc(C(=O)Nc2c(C)n(C)n(-c3ccccc3)c2=O)cs1`, -9.2% (inactive). On to `CCOC(=O)c1ccccc1NC(=O)c1c(N)n(C)c(=O)[nH]c1=O`, for which the inhibition was 7.68% (inactive). With `Cc1cccc(NC(=O)c2sc3nc4c(c(-c5ccco5)c3c2N)CCC4)c1`, the inhibition is 20.3% (inactive). On the same count and under the same terms, in the case of `COc1ccc(CNC(=O)[C@@H]2CC=C[C@@H]3CCN(C4CC4)C(=O)[C@@H]32)cc1` it was 4.14% (inactive); in that of `CCN1C(=O)N[C@@H](CCc2ccccc2)C(C(=O)OC)=C1C`, 4.12% (inactive); in that of `Cc1ccc(-c2csc(NCCc3nc4cc(Cl)c(Cl)cc4n3CCOCCO)n2)cc1`, 7.32% (inactive). Still for that read-out and setting: to `C=CCNC(=O)c1csc(-c2ccccc2)n1` belongs 10.9% (inactive).

On to `C=CCNc1nc(N)c(C(=C(C#N)C#N)c2ccccc2)s1`, for which, for the setting “above what the read-out allows, likely interference”, the inhibition was 654% (active).

For the compound `CCOC(=O)CN1C(=O)N[C@@H](c2ccc(Br)cc2)C(C(C)=O)=C1C`, the inhibition is -1.77% (inactive). The same measure, in the same setting: in the case of `COC(=O)c1c(C)cc(O)c(C)c1O` it was 12% (inactive); in that of `CC(C)(C)Oc1ccccc1Nc1nc(NCCO)nc(N2CCCC2)n1`, -10.1% (inactive); in that of `NC1=NC[C@@H](Cc2ccc(O)cc2)N1CC1CCCCC1`, 10.2% (inactive). On the same count and under the same terms, in the case of `C=CCOC(=O)C1=C[C@@H](c2ccccc2)C[C@@H](OCc2ccc(CO)cc2)O1` it was 4.95% (inactive). On to `CC[C@H](C)[C@@H](C(=O)N1CCNCC1)n1cc([C@@H](N)Cc2ccc(O)cc2)nn1`, for which the inhibition is -30% (inactive). As to `CC1(c2nnc(-c3ccncc3)o2)CC(c2cccnc2)=NO1` (stereo not given), the inhibition was -44.9% (inactive). Turning to `O=C1CCC(=O)N(O)CCCCCNC(=O)CCC(=O)N(O)CCCCCNC(=O)CCC(=O)N(O)CCCCCN1`, the inhibition was -1.74% (inactive). Take `Fc1ccc2nc(Nc3nc4c(s3)CCCC4)sc2c1`: the inhibition is 35.3% (active). In addition, the inhibition under setting [1] is 127%. Consider `Fc1ccc2nc(N3CCCCC3)sc2c1`, for which the inhibition was -11.1% (inactive). Turning to `O=C(CCS(=O)(=O)c1ccccc1)Nc1nc2c(s1)CCCC2`, the inhibition was -10.7% (inactive). For the compound `CCCCN1C(N)=NC[C@@H]1CC1CCCCC1`, the inhibition was 6.72% (inactive). The same measure, in the same setting: in the case of `NC(=O)[C@H]1CC2(CC(c3cccc(NC(=O)[C@H]4CCC(=O)N4)c3)=NO2)CN1C(=O)c1ccccc1C(=O)c1ccccc1` (stereo not given in full) it was 20.3% (inactive). The same measure, in the same setting: in the case of `Cc1cccc(NC(=S)NCc2ccc3[nH]c4c(c3c2)CCCC4)c1` it was -2.9% (inactive). Still for that read-out and setting: to `COc1ccc(SCCN2CCN(CC(C)C)CCC2=O)cc1` belongs 8.87% (inactive). As for `CCOC(=O)c1csc(NC(=O)c2ccc(S(=O)(=O)N3CCCC3)cc2)n1`, the inhibition was 96.7% (active). In addition, the inhibition under setting [1] is 82.9%. Take `CCOC(=O)CSc1nnc(NC(=O)c2cccc(S(=O)(=O)N3CCCC3)c2)s1`: the inhibition is 5.07% (inactive). On the same count and under the same terms, in the case of `COc1ccc(C(=O)Nc2nc(-c3ccc(S(=O)(=O)N4CCOCC4)cc3)cs2)cc1` it was -26.7% (inactive); in that of `Cc1nc(-c2ccc(Cl)cc2)sc1C1(C)CC(c2ccccc2F)=NO1` (stereo not given), 7.68% (inactive); in that of `COC(=O)C1=C[C@@H](C(=O)OC)[C@@H]2C3=C(C(=O)[C@]2(C)NC(=O)c2ccccc2)[C@H](C)n2c(=O)n(C)c(=O)n2[C@@H]3C1`, 2.28% (inactive). Turning to `O=C(C1=C[C@H](c2ccc(C(F)(F)F)cc2)C[C@H](OCc2ccc(CO)cc2)O1)N1CCN(Cc2ccccc2)CC1`, the inhibition is 3.78% (inactive). Same read-out and setting: to `CCN1C(=O)N[C@@H](c2ccccc2)C(C(=O)OC)=C1C` belongs -30% (inactive); to `Cc1ccc(C)c(CSc2nc(-c3ccco3)nc3c2c(=O)n(C)c(=O)n3C)c1`, 4.13% (inactive); to `C/C=C(/C)C(=O)Nc1cccc(C2=NOC3(C2)C[C@@H](C(N)=O)N(C(=O)C2(C)CC2)C3)c1` (stereo not given in full), 4.45% (inactive).

Take `NC(=O)C1=C[C@@H](c2csc3ccccc23)C[C@@H](OCc2ccc(CO)cc2)O1`: the inhibition was 19.8% (inactive).

Take `CCCCCCCCCCCCN1[C@@H](CC(C)=O)c2cc(F)cc(F)c2S1(=O)=O`: the inhibition is -11.3% (inactive).

Consider `COc1ccccc1C1=CC(=O)CCC1`, for which the inhibition was 7.57% (inactive).

For the compound `CC1(C)C2CC[C@]3(C)C(CC=C4[C@@H]5C[C@@](C)(CO)CC[C@]5(C(=O)O)CC[C@]43C)[C@@]2(C)CC[C@@H]1O` (stereo not given in full), the inhibition is 9.9% (inactive).

Usually inhibition stands for the change of the read-out against control, counted positive when it falls.
